Screening data as filed in PubChem.
C diff HTS = C. difficile growth inhibitors, primary screen, HTS; Clostridium difficile clinical isolate growth, OD600, 24 h; hits give low values; growth activity, negative = inhibition, % at 16 µg/mL (by protocol); 86,000 tested, 0.25% active; AID 1259249, 2017;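 active means mean growth activity at or below -80% and every replicate also at or below -80%; inconclusive means mean at or below -80% but some replicate above -80%; inactive means mean growth activity above -80%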;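 further: 0% = DMSO wells and -100% = levofloxacin 16 µg/mL wells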
T cruzi growth-1 = T. cruzi intracellular proliferation inhibitors, primary screen, cell-based, beta-gal Tulahuen parasites, NIH3T3 host, luminescence; inhibition, % at 8.34 µM; T. cruzi beta-gal in NIH3T3, GalScreen luminescence, 90 h; 77,000 tested, 5.9% active; AID 624255, 2012;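 active means mean inhibition above about 93%, with at least 55% of replicates each passing it, limit read from the data, passing the limit was not always enough; inconclusive means only one of those two conditions holds; inactive means neither condition holds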
Pf Dd2 inh = P. falciparum Dd2 growth inhibitors, primary screen, SYBR Green fluorescence, single dose replicates. 72 h; hits give low values. activity change, % at 10 µM. 94,000 tested, 2.3% active. AID 1159554, 2015; in the data active means activity change below about -80%; inconclusive means no clear call, values can overlap the other calls
T cruzi growth-2 = T. cruzi intracellular proliferation inhibitors, confirmation, cell-based, NIH3T3 host, beta-gal parasite, luminescence, cherry-pick; shares compounds with T cruzi growth-1; T. cruzi beta-gal in NIH3T3, GalScreen luminescence, 90 h; inhibition, % at 8.35 µM; 5,600 tested, 72% active;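 active means mean replicate inhibition above about 95% and at least 55% of replicates individually reaching it, limit read from the data; inconclusive means only one of the two criteria is met; inactive means neither criterion is met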
T cruzi growth-3 = inhibitors of intracellular T. cruzi replication, confirmation, NIH3T3 host cells, beta-gal parasites, cherry-pick, set 2. inhibition, % at 2.09 µM. AID 651740, 2012. 5,600 tested, 21% active. T. cruzi beta-gal in NIH3T3, GalScreen luminescence, 90 h. shares compounds with T cruzi growth-1;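 active means mean inhibition above about 95%, with at least 55% of replicates also reaching it, limit read from the data; inconclusive means meets just one of the two conditions; inactive means meets neither condition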;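 further: plate controls were neutral control median for no effect and positive control median for full effect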
3T3 cytotox = cytotoxicity in mouse NIH/3T3 fibroblasts, confirmation, cytotoxicity control for T. cruzi proliferation inhibitor project, cell-based, cherry-pick, single point. shares compounds with T cruzi growth-1. NIH/3T3 viability, CellTiter-Glo ATP luminescence, 90 h. cytotoxicity (signal decrease), % at 8.35 µM. 5,600 tested, 14% active. AID 651742, 2012;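 active means mean signal decrease across replicates above about 35% based on untreated-well scatter, with enough replicates individually passing, limit read from the data; inconclusive means no rule stated though some were filed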;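 further: 0% = median of neutral control wells and 100% = median of positive control wells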
NIH3T3 tox 2 = NIH/3T3 fibroblast cytotoxicity, confirmation, cytotoxicity control, cell-based, cherry-pick, single point, set 2. NIH/3T3 viability, CellTiter-Glo ATP luminescence, 90 h. shares compounds with T cruzi growth-1. 5,600 tested, 56% active. inhibition, % at 24.9 µM. AID 651744, 2012;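 active means mean loss of cell viability signal at or above a set limit, and enough replicates individually reaching it; inconclusive means meets only the mean limit or only the replicate share; inactive means meets neither condition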;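 further: 0% = median of neutral control wells and 100% = median of positive control wells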
An asterisk follows results filed as active; ? = inconclusive; nt = not tested or not shown. Shown are actives, neighbours in structure and some others; about 6.7% of the full set was active somewhere.

SMILES | C diff HTS | T cruzi growth-1 | Pf Dd2 inh | T cruzi growth-2 | T cruzi growth-3 | 3T3 cytotox | NIH3T3 tox 2
C[C@H](NC(=O)C[C@H]1C[C@@H]2c3cc(NS(C)(=O)=O)ccc3O[C@@H]2[C@H](CO)O1)c1ccccc1 | -4 | nt | 19 | nt | nt | nt | nt
CCCC#Cc1ccc2c(c1)O[C@@H](CN(C)Cc1cccnc1)[C@@H](C)CN([C@@H](C)CO)S2(=O)=O | 4 | 96* | -39 | 99* | 72 | 33 | 18
O=C(NC1CCCC1)[C@@H]1[C@@H](CO)[C@@H]2Cn3c(cccc3=O)[C@@H]2N1C(=O)NC1CCCC1 | 3 | -34 | -1 | nt | nt | nt | nt
COc1cccc(-c2ccc3c(c2)[C@H]2[C@H](CCN2S(=O)(=O)c2ccccc2OC)[C@@H](CO)N3C)c1 | 0 | 6 | -68 | nt | nt | nt | nt
C[C@H]1CN([C@@H](C)CO)C(=O)Cc2cc(NS(=O)(=O)c3cccs3)ccc2O[C@H]1CN(C)Cc1ccc2c(c1)OCO2 | -1 | 22 | -17 | nt | nt | nt | nt
C[C@@H]1CN([C@@H](C)CO)C(=O)c2c(c3ccccc3n2C)-c2ccccc2CO[C@H]1CN(C)S(=O)(=O)c1ccccc1F | 20 | 70 | -74 | nt | nt | nt | nt
C[C@H](CO)N1C[C@H](C)[C@H](CN(C)S(=O)(=O)c2ccc(F)cc2)Oc2ccc(NC(=O)C3CC3)cc2CC1=O | -1 | 49 | -22 | nt | nt | nt | nt
Cc1cccc(-c2ccc([C@H]3[C@@H](CO)N4CCCCN(Cc5ccncc5)C[C@H]34)cc2)c1 | -12 | 86 | -51 | nt | nt | nt | nt
Cc1noc(C)c1NC(=O)Nc1ccc2c(c1)C(=O)N([C@H](C)CO)C[C@@H](C)[C@@H](CN(C)C)OCCCC[C@@H](C)O2 | -1 | 27 | 38 | nt | nt | nt | nt
N#C[C@@H]1[C@@H](c2ccc(C#CC3CCCC3)cc2)[C@H](CO)N1C(=O)Nc1ccc(F)cc1 | 0 | 92 | -24 | nt | nt | nt | nt
CC=Cc1ccc2n(c1=O)C[C@H]1[C@H](CO)[C@@H](C(=O)NCC)N(Cc3ccccc3Cl)[C@@H]21 (mixture of isomers) | -2 | -96 | nt | nt | nt | nt | nt
C[C@@H]1CN([C@H](C)CO)C(=O)c2cccc(NS(=O)(=O)c3cccs3)c2O[C@H]1CN(C)Cc1ccc(C(=O)Nc2ccccc2N)cc1 | 2 | nt | -70 | nt | nt | nt | nt
CC(C)CC#Cc1ccc2c(c1)O[C@@H](CN(C)C(=O)Cc1ccccc1)[C@H](C)CN([C@H](C)CO)S2(=O)=O | 8 | 129* | -68 | 105* | 99* | -12 | 107*
COCC#Cc1ccc([C@H]2[C@@H](CO)N3CCCCN(Cc4cncnc4)C[C@@H]23)cc1 | -2 | 108* | 13 | 92 | 61 | 6 | 13
COCC#Cc1ccc([C@@H]2[C@@H](CO)N3CCCCN(C(=O)COC)C[C@H]23)cc1 | -13 | 102* | 56 | 38 | -5 | 16 | -2
CC(C)NC(=O)N[C@@H]1C=C[C@H](CC(=O)NC2Cc3ccccc3C2)O[C@@H]1CO | 0 | 7 | -17 | nt | nt | nt | nt
CC(C)NC(=O)N1[C@H](CO)[C@@H](c2ccc(C#CC3CCCC3)cc2)[C@@H]1C#N | 1 | 99* | -22 | 103* | 37 | -7 | 11
Cc1noc(C)c1S(=O)(=O)N(C)C[C@@H]1OCCCC[C@@H](C)Oc2ccc(NC(=O)Nc3cccc4ccccc34)cc2C(=O)N([C@@H](C)CO)C[C@H]1C | -1 | 104* | -42 | 84 | 55 | -14 | -5
O=C(C1CC1)N1CC[C@@H]2[C@@H](CO)Nc3ccc(-c4cccc(F)c4)cc3[C@@H]21 | -22 | 109* | -5 | 101* | 83 | -1 | 26*
CNC[C@@H]1OCCCC[C@@H](C)Oc2ccc(NC(=O)NC3CCCCC3)cc2C(=O)N([C@H](C)CO)C[C@H]1C | -1 | 9 | nt | nt | nt | nt | nt
COc1cccc(S(=O)(=O)Nc2ccc3c(c2)[C@H]2C[C@H](CC(=O)O)O[C@@H](CO)[C@H]2O3)c1 | -6 | 30 | 14 | nt | nt | nt | nt
C[C@@H]1CN([C@@H](C)CO)S(=O)(=O)c2ccc(/C=C/c3ccccc3)cc2O[C@H]1CN(C)C(=O)NC1CCCCC1 | 13 | nt | -17 | nt | nt | nt | nt
CCCN(C)C[C@H]1Oc2cc(C#CC3CCCCC3)ccc2S(=O)(=O)N([C@@H](C)CO)C[C@@H]1C | 18 | 58 | -22 | nt | nt | nt | nt
CCCNC(=O)C[C@H]1CC[C@@H]2[C@H](COC[C@H](O)CN2C(=O)c2ccc(F)cc2)O1 | 1 | 4 | 9 | nt | nt | nt | nt
CC(C)CC#Cc1ccc2c(c1)O[C@H](CN(C)S(=O)(=O)c1ccc(F)cc1)[C@@H](C)CN([C@H](C)CO)S2(=O)=O | 5 | nt | -66 | nt | nt | nt | nt
CN(C)C(=O)c1ccc(-c2ccc([C@H]3[C@H]4CN(C(=O)C5CCCC5)CC(=O)N4[C@H]3CO)cc2)cc1 | -2 | nt | 3 | nt | nt | nt | nt
Cc1ccc(S(=O)(=O)N(C)C[C@@H]2Oc3cc(C#CC4CCCC4)ccc3S(=O)(=O)N([C@H](C)CO)C[C@H]2C)cc1 | 16 | 128* | -65 | 103* | ? | 74* | 66*
C[C@@H]1CN([C@@H](C)CO)C(=O)c2cc(NC(=O)Nc3cccc4ccccc34)ccc2O[C@H]1CN(C)Cc1ccc(C(F)(F)F)cc1 | -5 | 96* | 9 | 106* | 77 | 21 | 21
CC(C)CC#Cc1ccc([C@@H]2[C@@H](CO)N3CCCCN(C(=O)NC4CCCC4)C[C@H]23)cc1 | -6 | 84 | -43 | nt | nt | nt | nt
CN1c2ccc(-c3ccc(C#N)cc3)cc2[C@@H]2[C@@H](CCN2C(=O)c2cccc(F)c2)[C@H]1CO | -3 | ? | 25 | 110* | 103* | 25 | 82*
